Data reported in the supplement of paper PMC10849652.
The full data set covers some 8,800 targets. This sample favours those with a hit. About 0.5% of all pairs of compound and target were hits.

compound: C1=CC2=C(C=CC(=C2)/C=C\3/C(=O)NC(=NCC4=CC=CS4)S3)N=C1; assay: log2 fold change, soluble protein after heating vs DMSO (PISA); higher = thermal stabilisation; K562 lysate, 10 uM; active = over 0.2 and 3.5 SD of the protein, either way, in both replicates (recomputed)
How it was run: (§1)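 Dounce homogenisation of K562 pellets in PBS pH 7.4 with 1 mM MgCl2 produced a crude extract, used at 1 mg/mL protein. Exposure to 10 μM compound lasted 30 min, and aliquots were then heated for 3 min across 48°C-58°C, pooled and brought to 0.5% NP-40 at 4°C. The supernatant after 21,000xg for 90 min was quantified by TMTpro 16plex LC-MS/MS with channel sums equalised. Duplicate values are given as log-two fold change in thermal stability relative to solvent controls.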

UniProt Q5XPI4, sequence (Q5XPI4 whole entry, looked up): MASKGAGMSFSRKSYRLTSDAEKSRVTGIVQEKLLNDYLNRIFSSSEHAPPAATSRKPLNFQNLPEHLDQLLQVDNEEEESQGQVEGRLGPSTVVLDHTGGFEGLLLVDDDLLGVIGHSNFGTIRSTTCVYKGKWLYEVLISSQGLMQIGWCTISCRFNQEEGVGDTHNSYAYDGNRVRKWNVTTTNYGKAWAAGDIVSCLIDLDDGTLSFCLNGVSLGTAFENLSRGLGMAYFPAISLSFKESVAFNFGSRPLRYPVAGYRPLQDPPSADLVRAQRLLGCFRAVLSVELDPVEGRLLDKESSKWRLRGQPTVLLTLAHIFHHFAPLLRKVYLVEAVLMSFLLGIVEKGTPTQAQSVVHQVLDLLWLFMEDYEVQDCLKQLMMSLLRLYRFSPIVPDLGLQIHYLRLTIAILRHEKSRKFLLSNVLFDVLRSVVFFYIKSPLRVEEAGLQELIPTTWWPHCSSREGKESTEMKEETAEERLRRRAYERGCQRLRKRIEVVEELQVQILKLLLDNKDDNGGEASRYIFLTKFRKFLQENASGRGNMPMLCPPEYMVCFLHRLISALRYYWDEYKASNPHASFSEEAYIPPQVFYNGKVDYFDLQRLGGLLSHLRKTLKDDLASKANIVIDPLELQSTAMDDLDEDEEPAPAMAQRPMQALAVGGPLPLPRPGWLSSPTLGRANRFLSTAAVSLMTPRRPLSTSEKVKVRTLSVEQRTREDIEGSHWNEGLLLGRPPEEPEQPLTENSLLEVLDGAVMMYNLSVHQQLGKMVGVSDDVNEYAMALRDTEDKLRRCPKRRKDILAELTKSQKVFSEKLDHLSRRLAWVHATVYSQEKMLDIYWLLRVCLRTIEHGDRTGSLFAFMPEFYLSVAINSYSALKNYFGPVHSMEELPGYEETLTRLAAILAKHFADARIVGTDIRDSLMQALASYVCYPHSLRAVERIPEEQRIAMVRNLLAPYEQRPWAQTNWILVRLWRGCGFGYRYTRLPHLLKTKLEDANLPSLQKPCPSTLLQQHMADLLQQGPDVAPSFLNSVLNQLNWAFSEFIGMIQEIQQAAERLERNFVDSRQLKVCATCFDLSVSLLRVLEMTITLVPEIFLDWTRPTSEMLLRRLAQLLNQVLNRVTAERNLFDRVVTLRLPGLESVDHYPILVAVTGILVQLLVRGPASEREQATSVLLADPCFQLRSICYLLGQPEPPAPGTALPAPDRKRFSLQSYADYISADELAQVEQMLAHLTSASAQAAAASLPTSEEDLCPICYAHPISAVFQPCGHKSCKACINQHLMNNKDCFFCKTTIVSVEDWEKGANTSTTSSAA
UniProt Q8IYW5, sequence (Q8IYW5 whole entry, looked up): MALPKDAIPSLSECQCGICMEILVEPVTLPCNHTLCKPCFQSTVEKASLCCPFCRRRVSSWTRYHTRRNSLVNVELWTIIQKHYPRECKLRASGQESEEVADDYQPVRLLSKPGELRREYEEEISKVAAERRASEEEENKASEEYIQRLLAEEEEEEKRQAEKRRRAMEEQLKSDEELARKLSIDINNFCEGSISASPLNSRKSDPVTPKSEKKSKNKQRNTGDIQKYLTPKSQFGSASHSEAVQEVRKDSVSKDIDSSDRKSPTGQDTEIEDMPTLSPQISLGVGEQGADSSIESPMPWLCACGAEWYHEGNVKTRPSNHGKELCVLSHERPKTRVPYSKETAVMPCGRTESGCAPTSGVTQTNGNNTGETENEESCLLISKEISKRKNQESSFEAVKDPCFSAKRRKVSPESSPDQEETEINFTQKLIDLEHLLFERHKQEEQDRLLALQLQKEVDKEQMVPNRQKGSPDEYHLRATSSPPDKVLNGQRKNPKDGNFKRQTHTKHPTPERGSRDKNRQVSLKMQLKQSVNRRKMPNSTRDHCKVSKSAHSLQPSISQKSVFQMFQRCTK
UniProt Q6NUQ1, sequence (Q6NUQ1 whole entry, looked up): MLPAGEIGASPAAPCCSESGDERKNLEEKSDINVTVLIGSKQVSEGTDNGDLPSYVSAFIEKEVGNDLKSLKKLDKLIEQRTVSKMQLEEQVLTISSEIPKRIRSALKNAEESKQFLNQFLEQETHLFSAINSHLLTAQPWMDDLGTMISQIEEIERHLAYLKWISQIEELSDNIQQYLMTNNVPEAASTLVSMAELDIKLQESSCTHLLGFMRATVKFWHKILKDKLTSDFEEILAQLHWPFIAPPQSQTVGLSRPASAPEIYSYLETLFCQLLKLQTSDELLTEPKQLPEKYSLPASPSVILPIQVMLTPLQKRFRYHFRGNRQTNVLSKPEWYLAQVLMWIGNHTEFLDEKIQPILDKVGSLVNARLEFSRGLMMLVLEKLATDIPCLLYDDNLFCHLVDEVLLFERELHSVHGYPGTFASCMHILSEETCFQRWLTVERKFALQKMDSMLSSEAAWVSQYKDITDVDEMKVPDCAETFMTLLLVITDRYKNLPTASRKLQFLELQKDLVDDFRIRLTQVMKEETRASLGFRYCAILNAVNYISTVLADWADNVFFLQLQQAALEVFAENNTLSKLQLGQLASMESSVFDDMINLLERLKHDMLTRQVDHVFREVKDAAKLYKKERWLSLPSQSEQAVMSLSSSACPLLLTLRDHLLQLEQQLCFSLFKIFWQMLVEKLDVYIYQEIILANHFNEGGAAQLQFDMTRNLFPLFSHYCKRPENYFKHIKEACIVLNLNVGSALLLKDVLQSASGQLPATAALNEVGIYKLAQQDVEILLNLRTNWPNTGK
UniProt Q9P0P0, sequence (Q9P0P0 whole entry, looked up): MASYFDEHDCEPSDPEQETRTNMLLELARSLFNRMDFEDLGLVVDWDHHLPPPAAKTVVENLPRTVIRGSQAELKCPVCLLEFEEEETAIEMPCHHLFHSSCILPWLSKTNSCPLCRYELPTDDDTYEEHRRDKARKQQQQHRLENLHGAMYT
UniProt Q13530, sequence (Q13530 whole entry, looked up): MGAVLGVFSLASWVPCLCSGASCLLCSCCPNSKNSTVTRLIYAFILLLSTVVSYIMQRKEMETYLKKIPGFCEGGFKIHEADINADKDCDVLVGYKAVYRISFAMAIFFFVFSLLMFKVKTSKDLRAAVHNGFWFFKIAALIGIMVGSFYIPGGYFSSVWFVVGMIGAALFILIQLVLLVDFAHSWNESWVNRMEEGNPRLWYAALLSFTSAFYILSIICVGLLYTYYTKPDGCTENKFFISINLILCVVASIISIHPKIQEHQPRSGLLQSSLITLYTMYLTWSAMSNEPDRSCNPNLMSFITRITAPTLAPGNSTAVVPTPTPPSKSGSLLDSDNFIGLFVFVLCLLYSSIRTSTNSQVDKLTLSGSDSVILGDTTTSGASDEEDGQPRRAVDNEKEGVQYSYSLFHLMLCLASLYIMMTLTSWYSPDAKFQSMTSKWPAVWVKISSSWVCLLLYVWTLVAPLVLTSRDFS
UniProt Q96DM3, sequence (Q96DM3 whole entry, looked up): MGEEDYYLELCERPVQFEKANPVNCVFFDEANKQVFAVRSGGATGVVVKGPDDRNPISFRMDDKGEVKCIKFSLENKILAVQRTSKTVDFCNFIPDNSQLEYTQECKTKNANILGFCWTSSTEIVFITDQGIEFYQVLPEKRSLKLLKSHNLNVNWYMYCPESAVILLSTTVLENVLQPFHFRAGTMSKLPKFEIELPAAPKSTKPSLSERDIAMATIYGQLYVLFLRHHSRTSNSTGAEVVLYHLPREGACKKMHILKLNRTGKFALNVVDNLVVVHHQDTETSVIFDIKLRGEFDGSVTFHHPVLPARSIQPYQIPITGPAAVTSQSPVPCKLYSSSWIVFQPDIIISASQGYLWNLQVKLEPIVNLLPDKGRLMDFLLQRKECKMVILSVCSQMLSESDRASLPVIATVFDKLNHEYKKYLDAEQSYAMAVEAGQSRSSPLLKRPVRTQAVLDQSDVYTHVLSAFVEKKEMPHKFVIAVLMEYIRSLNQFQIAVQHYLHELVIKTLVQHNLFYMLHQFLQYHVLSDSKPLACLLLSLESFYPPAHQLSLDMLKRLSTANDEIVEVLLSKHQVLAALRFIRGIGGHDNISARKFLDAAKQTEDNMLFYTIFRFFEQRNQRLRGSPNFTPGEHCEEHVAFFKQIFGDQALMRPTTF
UniProt Q9Y3Z3, sequence (Q9Y3Z3 whole entry, looked up): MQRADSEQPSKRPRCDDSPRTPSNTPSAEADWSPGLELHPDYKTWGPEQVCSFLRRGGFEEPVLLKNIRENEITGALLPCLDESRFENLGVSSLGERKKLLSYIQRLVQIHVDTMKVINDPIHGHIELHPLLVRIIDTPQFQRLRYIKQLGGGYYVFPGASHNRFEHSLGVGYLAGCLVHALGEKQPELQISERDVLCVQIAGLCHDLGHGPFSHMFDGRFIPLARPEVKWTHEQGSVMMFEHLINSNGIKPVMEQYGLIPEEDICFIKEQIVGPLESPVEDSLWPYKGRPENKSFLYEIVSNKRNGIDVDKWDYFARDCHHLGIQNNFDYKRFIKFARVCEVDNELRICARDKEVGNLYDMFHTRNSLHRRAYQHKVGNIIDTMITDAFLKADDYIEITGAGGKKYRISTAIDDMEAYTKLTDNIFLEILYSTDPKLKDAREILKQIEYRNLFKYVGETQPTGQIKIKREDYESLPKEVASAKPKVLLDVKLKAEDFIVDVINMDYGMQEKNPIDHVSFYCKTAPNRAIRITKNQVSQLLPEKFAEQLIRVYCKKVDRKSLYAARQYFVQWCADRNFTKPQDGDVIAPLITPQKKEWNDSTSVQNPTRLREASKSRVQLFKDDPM
UniProt Q7Z6M1, sequence (Q7Z6M1 whole entry, looked up): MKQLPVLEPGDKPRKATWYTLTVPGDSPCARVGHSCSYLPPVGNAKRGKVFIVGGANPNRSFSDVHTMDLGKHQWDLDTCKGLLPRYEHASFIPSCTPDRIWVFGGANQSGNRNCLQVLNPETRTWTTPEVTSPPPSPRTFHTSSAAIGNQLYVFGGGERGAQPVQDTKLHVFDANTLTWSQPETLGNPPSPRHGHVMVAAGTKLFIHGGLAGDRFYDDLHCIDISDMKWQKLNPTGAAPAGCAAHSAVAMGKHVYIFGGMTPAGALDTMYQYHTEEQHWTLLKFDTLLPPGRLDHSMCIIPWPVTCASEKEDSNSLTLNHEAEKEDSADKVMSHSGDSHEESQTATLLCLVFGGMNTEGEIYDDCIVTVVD

log2 fold change, inactive:
SERPINI1 (UniProt Q99574) 0.027
SASS6 (UniProt Q6UVJ0) -0.019
RPS6KB1 (UniProt P23443) 0.013
SAMHD1 (UniProt Q9Y3Z3) 0.015
S100A11 (UniProt P31949) -0.008
RTN4IP1 (UniProt Q8WWV3) 0.065
RIOK3 (UniProt O14730) 0.029
RAB6D (UniProt Q53S08) -0.025
RHAG (UniProt Q02094) 0.086
RIPK1 (UniProt Q13546) -0.022
RMC1 (UniProt Q96DM3) -0.06
RAB21 (UniProt Q9UL25) 0.02
RABEPK (UniProt Q7Z6M1) 0.004
SCO1 (UniProt O75880) -0.014
RINT1 (UniProt Q6NUQ1) 0.012
RDH14 (UniProt Q9HBH5) -0.049
RPL31 (UniProt P62899) -0.01
RAF1 isoform 2 (UniProt P04049) -0.072
RDX (UniProt P35241) -0.023
RPS4X (UniProt P62701) -0.012
RIC1 (UniProt Q4ADV7) 0.025
RRM1 (UniProt P23921) 0.025
RNF123 (UniProt Q5XPI4) 0.029
RNF181 (UniProt Q9P0P0) 0.036
RNF213, A0A0A0MTC1 0.042
RNF168 (UniProt Q8IYW5) -0.081
SAR1B (UniProt Q9Y6B6) -0.046
RFC2 (UniProt P35250) -0.017
SBF1 isoform 4 (UniProt O95248) -0.052
SERINC3 (UniProt Q13530) 0.073
RPS29 (UniProt P62273) -0.064
RPS26P11 (UniProt Q5JNZ5) -0.01
RFC5 (UniProt P40937) 0.036

compound: C1=CC2=NC=CN=C2C=C1/C=C/3\C(=O)NC(=O)S3; assay: as above
How it was run: as §1

log2 fold change, inactive:
SERPINI1 (UniProt Q99574) 0.054
SASS6 (UniProt Q6UVJ0) -0.009
RPS6KB1 (UniProt P23443) -0.001
SAMHD1 (UniProt Q9Y3Z3) 0.005
S100A11 (UniProt P31949) -0.028
RTN4IP1 (UniProt Q8WWV3) -0.017
RIOK3 (UniProt O14730) -0.011
RAB6D (UniProt Q53S08) -0.048
RHAG (UniProt Q02094) -0.007
RIPK1 (UniProt Q13546) -0.015
RMC1 (UniProt Q96DM3) 0.004
RAB21 (UniProt Q9UL25) 0.02
RABEPK (UniProt Q7Z6M1) 0.032
SCO1 (UniProt O75880) 0.011
RINT1 (UniProt Q6NUQ1) 0.03
RDH14 (UniProt Q9HBH5) 0.037
RPL31 (UniProt P62899) 0.001
RAF1 isoform 2 (UniProt P04049) -0.113
RDX (UniProt P35241) -0.032
RPS4X (UniProt P62701) -0.018
RIC1 (UniProt Q4ADV7) -0.176
RRM1 (UniProt P23921) 0.029
RNF123 (UniProt Q5XPI4) 0.019
RNF181 (UniProt Q9P0P0) -0.001
RNF213, A0A0A0MTC1 0.015
RNF168 (UniProt Q8IYW5) 0.037
SAR1B (UniProt Q9Y6B6) -0.065
RFC2 (UniProt P35250) 0.018
SBF1 isoform 4 (UniProt O95248) -0.005
SERINC3 (UniProt Q13530) 0.021
RPS29 (UniProt P62273) -0.026
RPS26P11 (UniProt Q5JNZ5) 0.039
RFC5 (UniProt P40937) -0.012

compound: C1=CC=C(C=C1)C2=NC(=C(N2)C3=CC=NC=C3)C4=CC(=C(C=C4)Cl)O; assay: as above
How it was run: as §1

log2 fold change, inactive:
SERPINI1 (UniProt Q99574) -0.007
SASS6 (UniProt Q6UVJ0) 0.015
RPS6KB1 (UniProt P23443) 0.083
SAMHD1 (UniProt Q9Y3Z3) -0.021
S100A11 (UniProt P31949) -0.009
RTN4IP1 (UniProt Q8WWV3) -0.003
RIOK3 (UniProt O14730) 0.023
RAB6D (UniProt Q53S08) -0.019
RHAG (UniProt Q02094) -0.012
RIPK1 (UniProt Q13546) 0.008
RMC1 (UniProt Q96DM3) -0.008
RAB21 (UniProt Q9UL25) -0.028
RABEPK (UniProt Q7Z6M1) 0.007
SCO1 (UniProt O75880) 0.012
RINT1 (UniProt Q6NUQ1) -0.042
RDH14 (UniProt Q9HBH5) 0.021
RPL31 (UniProt P62899) 0
RAF1 isoform 2 (UniProt P04049) -0.009
RDX (UniProt P35241) 0.018
RPS4X (UniProt P62701) -0.002
RIC1 (UniProt Q4ADV7) 0.044
RRM1 (UniProt P23921) -0.01
RNF123 (UniProt Q5XPI4) -0.015
RNF181 (UniProt Q9P0P0) 0.022
RNF213, A0A0A0MTC1 0.021
RNF168 (UniProt Q8IYW5) -0.007
SAR1B (UniProt Q9Y6B6) -0.045
RFC2 (UniProt P35250) 0.004
SBF1 isoform 4 (UniProt O95248) -0.027
SERINC3 (UniProt Q13530) -0.02
RPS29 (UniProt P62273) 0.017
RPS26P11 (UniProt Q5JNZ5) 0.005
RFC5 (UniProt P40937) 0.029
